# Screening data from PubChem BioAssay.
# Giardia killer – Small Molecules that selectively kill Giardia lamblia: qHTS. Giardia lamblia trophozoite viability. activity change, % at 7.66 µM, hits read low. 0.15% of 340,000 active. AID 540267, 2011; in the data active = activity change below about -80%; inconclusive = between about -30% and that limit;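 also: parasites exposed to compound for two days anaerobically before the ATP read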
#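 Each well holds 100 Giardia trophozoites and compound. After two days (48 hrs) at 37 deg C in anaerobic conditions, ATP is quantified by luminescence.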
# D3 antag – qHTS of D3 Dopamine Receptor Antagonist: qHTS; D(3) dopamine receptor (Homo sapiens), P35462; D3R cells, DiscoveRx beta-arrestin luminescence, antagonist mode; stronger effect = lower value; max response, negative = inhibition, %; 2.5% of 360,000 active; in the data active = max response below about -50%; inconclusive = no clear call, values can overlap the other calls
# Target sequence (P35462 whole entry, looked up): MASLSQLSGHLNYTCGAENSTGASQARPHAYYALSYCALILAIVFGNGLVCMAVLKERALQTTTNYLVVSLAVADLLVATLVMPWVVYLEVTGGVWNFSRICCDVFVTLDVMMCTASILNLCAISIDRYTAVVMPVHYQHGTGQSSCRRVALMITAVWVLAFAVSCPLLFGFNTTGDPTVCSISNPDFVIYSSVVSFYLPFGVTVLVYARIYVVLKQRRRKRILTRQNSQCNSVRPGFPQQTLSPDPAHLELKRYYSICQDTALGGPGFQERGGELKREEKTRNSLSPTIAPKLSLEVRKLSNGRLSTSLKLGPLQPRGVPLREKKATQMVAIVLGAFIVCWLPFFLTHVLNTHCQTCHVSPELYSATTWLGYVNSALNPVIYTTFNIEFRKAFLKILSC
#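 Cells expressing the human receptor were seeded at 1500 cells/well, incubated overnight at 37 degrees C in 5% CO2, then exposed to library compounds with dopamine controls for 90 minutes at 37 degrees C before luminescent detection.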
# DRD3 agonist – qHTS of D3 Dopamine Receptor Agonist: qHTS; D3R DiscoveRx beta-arrestin cells, luminescence, 90 min; max activation, %; 0.58% of 410,000 active; AID 652048, 2013; in the data active = max activation above about 30%
#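 Agonist mode: compounds and dopamine controls were applied to plated cells for 90 min at 37 degrees C after an overnight attachment at 1500 cells/well. Luminescent read-out followed 30 - 60 minutes at room temperature with DiscoveRx detection reagent.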
# B2AR arrestin – qHTS assay of beta-arrestin-biased ligands of beta2-adrenergic receptor; Beta-2 adrenergic receptor (Homo sapiens), P07550; beta-arrestin recruitment to beta2AR, cell-based reporter; Potency, µM (doses to about 46.1 µM), most hits filed as activators; 0.02% of 330,000 active; active = well fitted activation curve with a large enough effect; inconclusive = small, poorly fitted or top-dose-only effect; also: nearly all actives have a fitted effect of over 65% in size
# Hits are given with their value; n = inactive; u = inconclusive; x = no result shown. An excerpt weighted towards active compounds, which were near 2.8% of everything screened.
SMILES,Giardia killer,D3 antag,DRD3 agonist,B2AR arrestin
CCN1CCN(Cc2ccc(C)cc2C)CC1,n,-72,n,n
CC(=O)O[C@H]1C[C@H](O[C@H]2[C@@H](O)C[C@H](O[C@H]3[C@@H](O)C[C@H](OC4CC[C@@]5(C)C(CC[C@@H]6[C@@H]5CC[C@]5(C)[C@@H](C7=CC(=O)OC7)[C@@H](O)C[C@]65O)C4)O[C@@H]3C)O[C@@H]2C)O[C@H](C)[C@H]1O[C@@H]1O[C@H](CO)[C@@H](O)[C@H](O)[C@H]1O (some centres undefined),x,x,n,x
COc1ccc(O)c(CN2CCCC(C(=O)c3sccc3C)C2)c1 (centres undefined),n,u,n,n
Oc1cc2c(cc1CN1CCN(c3ccccc3)CC1)CCC2,n,n,n,n
Cc1ccc(CN2C(=O)NC(=O)C3(Cc4c(nc5ccccn5c4=O)N4CCCCCC43)C2=O)cc1 (centres undefined),n,n,54,n
COc1ccc(OCC(=O)N2CCN(Cc3cccc(OC)c3OC)CC2)cc1,x,x,n,x
C#C[C@]1(O)C=C[C@H]2[C@@H]3CCC4=CC(=O)CC[C@@H]4[C@H]3CC[C@@]21CC,x,x,n,x
COP(=S)(OC)Oc1ccc(S(N)(=O)=O)cc1,x,x,n,x
Oc1ccc(Cl)cc1CN1CCN(Cc2ccccc2)CC1,n,-66,n,n
C=C1C(O)[C@@H]2O[C@]3(CC[C@H](/C=C/C(C)[C@@H]4CC(C)=CC5(O[C@H](C[C@@](C)(O)C(=O)O)CCC5O)O4)O3)CC[C@H]2O[C@@H]1C(O)CC(C)[C@H]1OC2(CCCCO2)CCC1C (some centres undefined),n,-132,n,n
C[C@H]1[C@H]2Cc3ccc(O)cc3[C@]1(C)CCN2CCc1ccccc1,x,x,n,x
O=c1n(Cl)c(=O)n(Cl)c(=O)n1Cl,x,x,n,x
Nc1ccc(CCN2CCCC2)cc1,n,n,n,n
COc1ccc(CN2CCCC(C(=O)c3ccc(Cl)cc3)C2)c(OC)c1 (centres undefined),n,-60,n,n
O=C(c1ccc(Cl)cc1)C1CCCN(Cc2ccc3c(c2)OCCO3)C1 (centres undefined),n,n,n,n
O=c1[nH]c(CN2CC=C(c3ccccc3)CC2)nc2scc(-c3ccccc3)c12,n,n,68,n
Brc1cc2c(cc1CN1CCN(c3ccccc3)CC1)OCCO2,n,-73,n,n
CN1CC[C@]2(c3cccc(O)c3)Cc3nc4ccccc4cc3C[C@H]2C1,x,x,x,11µM
CN1CCCN(C(=O)COc2cccc(C(F)(F)F)c2)CC1,n,-89,n,n
COCc1ccc(CN2CCCC(C(=O)c3sccc3C)C2)o1 (centres undefined),n,u,n,n
CCCCCCCCCC(CC)c1ccc(S(=O)(=O)O)cc1 (centres undefined),x,x,n,x
Cc1ccc(CN2CCN(C)CC2)c(C)c1,n,n,n,n
CCOC(C(=O)OCCCN(CC)CC)(c1ccccc1)c1ccccc1,n,-55,n,n
Cc1ccc(Cl)c(O)c1,x,x,n,x
Nc1ccc(CCN2CCN(c3cccc(C(F)(F)F)c3)CC2)cc1,n,-109,n,x
SMILES,Giardia killer,D3 antag,DRD3 agonist,B2AR arrestin
ClC1=C(Cl)[C@]2(Cl)[C@@H]3[C@H]4C[C@H]([C@@H]5O[C@H]45)[C@@H]3[C@@]1(Cl)C2(Cl)Cl,x,x,n,x
CN1CC[C@@]23CCCC[C@@H]2[C@@H]1Cc1ccc(O)cc13,n,n,n,n
CCOC(=O)c1c(/N=C/C2C(=O)NC(=S)NC2=O)sc2c1CCC2,n,n,n,n
Fc1cccc(F)c1CN1CCN(c2ccc(Cl)cc2)CC1,n,n,n,n
Cc1cc(Cl)ccc1C(=O)C1CCCN(C2CCSCC2)C1 (centres undefined),n,-76,n,n
CC[C@@H](O)C(C[C@@H](C)N(C)C)(c1ccccc1)c1ccccc1,x,x,n,x
CN1CC[C@]23c4c5ccc(O)c4O[C@H]2[C@@H](O)CC[C@H]3[C@H]1C5,x,x,n,x
CCc1ccc(CNCCc2ccc(F)cc2)cc1,n,n,n,n
O=c1[nH]c(=O)n(C2CCCCCC2)c(O)c1C=NCCCN1CCOCC1,n,-61,n,n
CCOc1ccccc1CN1C2CCC1CC(c1ccc(C)cc1)C2 (centres undefined),n,-70,n,n
CNCCCc1ccccc1,n,n,n,n
Cc1cccc(CN2CCN(Cc3ccc(Cl)cc3)CC2)c1,n,-64,n,n
COC(=O)c1ccc(CN2CCN(Cc3ccccc3)CC2)cc1,n,-81,n,n
Clc1ccc(OCC#CCN2CCCC2)cc1,n,-55,n,n
